According to PubChem BioAssay (NCATS):
Where “and” joins values, the source holds several entries; their conditions need not be identical. Identical values can stand only once. Inconclusive results are not listed. Calls of active or inactive are those of the source. Unless noted, calls follow the shape of the dose curve; as a rule, active = well fitted curve in the direction sought with a large enough effect; inconclusive = small, poorly fitted or top-dose-only effect, or another doubt; inactive = no such curve, though single readings can be large; an effect the other way counts as inactive or inconclusive.

Columns and labels:
[1] = AP1 Signaling Pathway (AID 357; active = well fitted curve in either direction with a large enough effect, not every such curve was filed as active;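 also: ME-180 reporter cells stimulated with EGF at its EC50 level; % is scaled to controls: 0 for no effect and ±100 for the full control effect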)
Outline: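 First, ME-180 AP-1-bla cells were cultured overnight at 37 °C in low-serum Opti-MEM. Next, titrated compounds with EC50 EGF were incubated 5 hours. Finally, CCF4 was added for 2.5 hours and the 460/530 nm ratio recorded.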

[2] = Stat Signaling Pathway (AID 446; active = well fitted curve in either direction with a large enough effect, not every such curve was filed as active;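 also: ME-180 cervical cancer cells given 40 pM IL-6 alongside compound; SIE-controlled beta-lactamase reporter measured as 460/530 nm FRET emission ratio; % is scaled to controls: 0 for no effect and ±100 for the full control effect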)
Outline: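 ME-180 cells carrying a SIE-driven beta-lactamase reporter are stimulated with 40 pM IL-6 for 5 h at 37C in the presence of compound. The 460/530 nm FRET substrate ratio is read after 2.5 h at RT. Data are normalised to 300 pM IL-6 and to 125 nM JAK inhibitor controls.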

[3] = target: Mitogen-activated protein kinase 10 (Mus musculus) (UniProt Q61831); test: JNK3 AlphaScreen Assay (AID 530; active = well fitted curve in either direction with a large enough effect, not every such curve was filed as active;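 also: kinase came from lysate of stimulated human HepG2 cells; signal reports phosphorylation of biotinylated GST-cJun 1-79 at Ser73 with 10 µM ATP; % is scaled to controls: 0 for no effect and ±100 for the full control effect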)
Outline: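 Pre-activated (IL-1β/TNFα) JNK3 in HepG2 lysates phosphorylates biotin-GST-cJun(1-79), 10 uM ATP; anti-phospho-cJun(Ser73) AlphaScreen read at room temperature, pH 7.6 Tris buffer. Compounds pre-incubated 15 min as titrations.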

[4] = target: 3',5'-cyclic-AMP phosphodiesterase 4B (Homo sapiens) (UniProt Q07343); test: qHTS Assay for Inhibitors of PDE-IV (AID 607; active = well fitted activation curve with a large enough effect in the main read-out, with a control signal flat, not every such curve was filed as active; also: % of control where 0% means no effect)
Sequence of 3',5'-cyclic-AMP phosphodiesterase 4B (Homo sapiens) (Q07343 whole entry, looked up): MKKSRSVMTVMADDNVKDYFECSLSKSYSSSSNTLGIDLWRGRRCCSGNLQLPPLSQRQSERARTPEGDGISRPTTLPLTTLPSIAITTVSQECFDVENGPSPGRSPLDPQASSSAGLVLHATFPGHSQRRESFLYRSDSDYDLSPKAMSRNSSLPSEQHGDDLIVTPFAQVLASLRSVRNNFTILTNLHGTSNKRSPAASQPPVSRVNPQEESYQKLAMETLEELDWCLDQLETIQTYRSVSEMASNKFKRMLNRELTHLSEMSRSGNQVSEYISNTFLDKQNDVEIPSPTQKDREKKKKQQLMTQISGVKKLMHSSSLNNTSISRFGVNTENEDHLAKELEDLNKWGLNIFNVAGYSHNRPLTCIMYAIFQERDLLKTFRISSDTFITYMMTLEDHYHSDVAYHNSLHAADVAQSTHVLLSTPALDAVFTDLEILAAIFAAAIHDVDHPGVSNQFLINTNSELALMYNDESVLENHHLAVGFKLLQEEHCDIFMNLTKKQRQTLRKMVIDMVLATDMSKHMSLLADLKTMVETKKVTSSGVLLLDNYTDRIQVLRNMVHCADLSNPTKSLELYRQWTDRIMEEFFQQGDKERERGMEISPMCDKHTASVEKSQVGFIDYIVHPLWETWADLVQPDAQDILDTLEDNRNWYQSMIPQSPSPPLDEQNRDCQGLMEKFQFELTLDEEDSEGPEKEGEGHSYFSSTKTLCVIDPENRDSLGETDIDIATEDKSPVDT
Outline: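 HEK293 ACTOne cells with CNG channel (1000/well), endogenous PDE4; membrane potential dye, compounds up to 22.9 uM final. Fluorescence Ex 535/Em 590; RO 20-1724 (100 uM final) as reference.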

[5] = qHTS Assay for Lipid Storage Modulators (AID 1519; calls by dose curve); details: Drosophila S3 cells, BODIPY lipid droplet/cell ratio, laser cytometry, cells loaded with oleic acid
Outline: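 Cells seeded at 5,000 per well were treated with compounds over a concentration series and loaded with oleic acid (400 uM, as added). Lipid droplet fluorescence (488 nm excitation, 500-530 nm channel) was read by laser-scanning cytometry and normalized to 20 uM Triacsin C.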

[6] = target: Ubiquitin carboxyl-terminal hydrolase 1 (Homo sapiens) (UniProt O94782); test: Inhibitors of USP1/UAF1: Pilot qHTS (AID 504865);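 also: rhodamine fluorescence freed from ubiquitin-rhodamine substrate followed over time; top concentration of the series differs between compounds; % is scaled to controls: 0 for no effect and ±100 for the full control effect; nearly all actives have a fitted effect of over 35% in size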
Sequence of Ubiquitin carboxyl-terminal hydrolase 1 (Homo sapiens) (O94782 whole entry, looked up): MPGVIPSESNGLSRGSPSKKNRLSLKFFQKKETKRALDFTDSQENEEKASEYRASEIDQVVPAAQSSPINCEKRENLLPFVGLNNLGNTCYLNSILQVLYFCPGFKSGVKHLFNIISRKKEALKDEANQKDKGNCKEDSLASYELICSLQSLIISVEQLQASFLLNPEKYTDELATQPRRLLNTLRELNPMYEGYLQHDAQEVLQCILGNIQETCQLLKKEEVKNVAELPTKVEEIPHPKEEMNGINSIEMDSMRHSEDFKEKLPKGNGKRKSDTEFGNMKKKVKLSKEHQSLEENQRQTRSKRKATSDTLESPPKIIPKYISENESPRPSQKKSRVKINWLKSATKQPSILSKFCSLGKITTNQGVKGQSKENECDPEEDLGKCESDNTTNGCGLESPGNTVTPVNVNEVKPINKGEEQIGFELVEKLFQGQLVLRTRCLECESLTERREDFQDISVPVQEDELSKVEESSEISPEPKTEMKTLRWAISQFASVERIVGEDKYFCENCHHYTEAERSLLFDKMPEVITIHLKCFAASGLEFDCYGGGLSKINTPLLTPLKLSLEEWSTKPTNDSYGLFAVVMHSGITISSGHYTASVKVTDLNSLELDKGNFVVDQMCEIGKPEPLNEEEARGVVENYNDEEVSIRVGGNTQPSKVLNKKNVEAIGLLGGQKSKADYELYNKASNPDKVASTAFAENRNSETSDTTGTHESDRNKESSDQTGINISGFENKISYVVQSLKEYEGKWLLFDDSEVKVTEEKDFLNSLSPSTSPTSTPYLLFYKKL
Outline: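 USP1/UAF1 complex (1nM) preincubated with compound 15 min at room temperature, then Ub-Rho substrate (150nM final) added. Fluorescence read kinetically at 480/540 nm, 6 reads every 60 seconds. Buffer: 50mM HEPES pH 7.8, 0.5mM EDTA, 0.1 mg/ml BSA, 1mM TCEP, 0.01% Tween-20.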

[7] = target: Glucocorticoid receptor (Homo sapiens) (UniProt P04150); test: GR-EFC Redistribution (AID 451; calls by dose curve; also: potency is read from the fitted curve at half-maximal effect); details: CHO-K1 GR-EFC translocation, beta-gal luminescence, 2 h
Sequence of Glucocorticoid receptor (Homo sapiens) (P04150 whole entry, looked up, the tested form may be a part): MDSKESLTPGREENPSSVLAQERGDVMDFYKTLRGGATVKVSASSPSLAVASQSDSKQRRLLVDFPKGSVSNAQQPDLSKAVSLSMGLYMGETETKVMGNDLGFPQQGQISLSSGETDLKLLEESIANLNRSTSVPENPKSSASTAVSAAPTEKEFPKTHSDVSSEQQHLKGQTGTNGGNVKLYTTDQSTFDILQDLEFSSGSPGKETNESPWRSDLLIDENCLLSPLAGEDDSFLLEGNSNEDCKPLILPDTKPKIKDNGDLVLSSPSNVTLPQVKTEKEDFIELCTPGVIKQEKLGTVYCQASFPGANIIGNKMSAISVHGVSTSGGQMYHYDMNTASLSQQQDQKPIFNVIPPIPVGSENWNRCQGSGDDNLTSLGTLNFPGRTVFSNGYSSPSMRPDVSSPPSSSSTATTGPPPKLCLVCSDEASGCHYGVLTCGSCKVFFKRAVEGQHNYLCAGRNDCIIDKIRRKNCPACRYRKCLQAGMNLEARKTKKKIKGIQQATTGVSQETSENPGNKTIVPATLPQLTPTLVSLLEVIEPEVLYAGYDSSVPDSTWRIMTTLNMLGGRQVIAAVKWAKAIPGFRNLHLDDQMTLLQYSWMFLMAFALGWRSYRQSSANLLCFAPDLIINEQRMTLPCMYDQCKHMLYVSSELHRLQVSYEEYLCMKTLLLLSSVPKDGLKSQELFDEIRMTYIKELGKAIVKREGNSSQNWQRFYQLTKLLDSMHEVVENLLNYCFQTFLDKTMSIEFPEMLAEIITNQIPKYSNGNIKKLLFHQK
Outline: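 CHO-K1 cells expressing nuclear EA and GR-ED fragments of b-gal; compounds titrated up to 46 uM final, 2 h at 37 C. GR nuclear translocation read as complemented b-gal luminescence after 1 h RT detection.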

[8] = target: Glucocorticoid receptor (Homo sapiens) (UniProt P04150); test: GR-GFP Redistribution (AID 450;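 active = compounds whose dose series gives a full or clear partial fitted curve of increased nuclear translocation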; also: potency is read from the fitted curve at half-maximal effect); details: U2OS GR-GFP nuclear translocation, laser cytometry, 2 h
[9] = NFAT Signaling Pathway (AID 444; active = well fitted curve in either direction with a large enough effect, not every such curve was filed as active;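 also: carbachol stimulus at about its EC50 of 1 µM final; % is scaled to controls: 0 for no effect and ±100 for the full control effect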); details: Jurkat NFAT-bla M1, carbachol, beta-lactamase ratio, 5 h; at 17.2 µM (top of the series) unless noted
Outline: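 Jurkat cells with NFAT-driven β-lactamase reporter and co-expressed M1 receptor, stimulated with carbachol (final 1 uM, ~EC50), compound titration, 5 h at 37 °C. CCF4 loaded 1 h at RT; 460/530 nm ratio gave %activity and AC50.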

[10] = target: ATP-dependent 6-phosphofructokinase (Trypanosoma brucei brucei) (UniProt O15648); test: qHTS Assay to Find Inhibitors of T. brucei phosphofructokinase: hit validation (AID 492961)
Sequence of ATP-dependent 6-phosphofructokinase (Trypanosoma brucei brucei) (O15648 whole entry, looked up): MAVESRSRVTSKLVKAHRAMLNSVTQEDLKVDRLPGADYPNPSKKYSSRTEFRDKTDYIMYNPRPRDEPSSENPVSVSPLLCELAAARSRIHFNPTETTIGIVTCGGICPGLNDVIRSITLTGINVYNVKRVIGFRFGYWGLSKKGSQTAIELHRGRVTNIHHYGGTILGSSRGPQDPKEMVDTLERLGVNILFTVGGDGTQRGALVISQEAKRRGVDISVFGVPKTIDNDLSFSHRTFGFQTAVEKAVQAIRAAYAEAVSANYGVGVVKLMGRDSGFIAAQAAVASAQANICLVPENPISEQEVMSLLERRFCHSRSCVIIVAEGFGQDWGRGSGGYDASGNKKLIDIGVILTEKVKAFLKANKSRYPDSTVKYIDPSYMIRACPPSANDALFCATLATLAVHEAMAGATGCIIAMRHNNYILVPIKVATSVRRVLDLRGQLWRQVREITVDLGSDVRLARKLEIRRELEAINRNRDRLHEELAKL
Outline: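 Inhibition of parasite PFK is measured as reduced ADP formation, quantified via luciferase after ATP depletion. Assay used 0.1 mM ATP, 0.5 mM F6P, 1.25 nM enzyme, 45 min incubation.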

[11] = S16 Schwann cell PMP22 intronic element firefly luciferase assay (AID 624032);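 also: plate controls were DMSO for no effect and PTC124 positive control mean for full effect; nearly all actives have a fitted effect of over 30% in size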
Outline: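 Rat S16 Schwann cells stably carrying firefly luciferase driven by a PMP22 intronic element, in 10% FBS, treated 24 h at 37 C. ONE-Glo luminescence normalized to PTC124 control and DMSO (0%); curves classed by r2, magnitude and activity.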

[12] = qHTS profiling for inhibitors of Plasmodium falciparum proliferation (AID 504749);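 also: 0% = DMSO vehicle and full inhibition = artemisinin control; nearly all actives have a fitted effect of over 60% in size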; details: P. falciparum in erythrocytes, SYBR Green DNA, 72 h
Outline: (§1)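 P. falciparum-infected erythrocytes (0.3% parasitemia, 2.5% hematocrit) incubated with compound 72 h at 37 C, 5% CO2. Parasite DNA detected by SYBR Green after lysis, overnight at room temperature; normalised to 0.29 uM artemisinin and DMSO.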

C2A = test: as above; details: P. falciparum in erythrocytes, SYBR Green DNA, 72 h; series mostly up to 12.8 µM
Outline: as §1

CP201 = test: as above; details: P. falciparum in erythrocytes, SYBR Green DNA, 72 h; series mostly up to 12.8 µM
Outline: as §1

CP238 = test: as above; details: P. falciparum in erythrocytes, SYBR Green DNA, 72 h; series mostly up to 12.8 µM
Outline: as §1

CP250 = test: as above; details: P. falciparum in erythrocytes, SYBR Green DNA, 72 h; series mostly up to 12.8 µM
Outline: as §1

FAB9 = test: as above; details: P. falciparum in erythrocytes, SYBR Green DNA, 72 h; series mostly up to 12.8 µM
Outline: as §1

JCK = test: as above; details: P. falciparum in erythrocytes, SYBR Green DNA, 72 h; series mostly up to 12.8 µM
Outline: as §1

PC49 = test: as above; details: P. falciparum in erythrocytes, SYBR Green DNA, 72 h; series mostly up to 12.8 µM
Outline: as §1

SC27B = test: as above; details: P. falciparum in erythrocytes, SYBR Green DNA, 72 h; series mostly up to 12.8 µM
Outline: as §1

[13] = measured here: cell count channel max response
[14] = measured here: lipid channel max response
[15] = at 12.8 µM (top of the series), parasite line A
[16] = at 12.8 µM (top of the series), parasite line B

CC(=O)N(C[C@@H](O)CO)c1c(I)c(C(=O)NC[C@@H](O)CO)c(I)c(C(=O)NC[C@@H](O)CO)c1I
-19.4%: max response [5, 14]
inactive: outcome [1] | outcome [2] | Potency [3] | outcome [4] | activity change, negative = inhibition ([5]; at 25.7 µM (top of the series)) -2.6% | Potency [6]
-16.6%: max response [5, 13]

N#Cc1cccc(-c2cncnc2-n2ccnc2)c1
inactive: outcome [1] | outcome [2] | Potency [7] > 46 µM | Potency [3] | outcome [4] | activity change, negative = inhibition ([5]; at 57.5 µM (top of the series)) 8.24% | Potency [6]
16.1%: max response [5, 13]
24.6%: max response [5, 14]

CS(=O)(=O)Nc1cccc(-c2nc(Nc3ccc(F)cc3)c3ccccc3n2)c1
inactive: outcome [1] | Potency [8] > 46 µM | Potency [7] > 46 µM | Potency [3] | outcome [4] | activity change, negative = inhibition ([5]; at 57.5 µM (top of the series)) 3.03%
-21%: max response [5, 13]
-26.1%: max response [5, 14]

C1CCN2C[C@@H]3C[C@@H](CN4CCCC[C@H]34)[C@H]2C1
-3.93%: max response [5, 13]
-5.58%: max response [5, 14]
inactive: outcome [1] | activity change, negative = inhibition [9] -16.7% | outcome [2] | Potency [8] > 20.6 µM and > 46 µM | Potency [7] > 20.6 µM and > 46 µM | Potency [3] | outcome [4] | activity change, negative = inhibition ([5]; at 25.7 µM (top of the series)) -1.82% | outcome [10] | Potency [6] | Potency [11] | activity, negative = inhibition [12, 15] 5.24% | activity, negative = inhibition [12, 16] 14.7% | Potency (C2A) | Potency (CP201) | Potency (CP238) | Potency (CP250) | Potency (FAB9) | Potency (JCK) | Potency (PC49) | Potency (SC27B)

C=CC1=C(C(=O)O)N2C(=O)[C@@H](NC(=O)/C(=N\OCC(=O)O)c3csc(N)n3)[C@@H]2SC1
inactive: outcome [1] | outcome [2] | Potency [3] | outcome [4] | activity change, negative = inhibition ([5]; at 25.7 µM (top of the series)) 0.264% | Potency [6] | Potency [11] | activity, negative = inhibition [12, 15] -8.61% | activity, negative = inhibition [12, 16] -5.96% | Potency (C2A) | Potency (CP201) | Potency (CP238) | Potency (CP250) | Potency (FAB9) | Potency (JCK) | Potency (PC49) | Potency (SC27B)
6.88%: max response [5, 13]
9.17%: max response [5, 14]

CCOC(=O)C1=C(C)NC(C)=C(C(=O)OC)[C@@H]1c1cccc([N+](=O)[O-])c1
inactive: outcome [1] | outcome [2] | Potency [3] | outcome [4] | activity change, negative = inhibition ([5]; at 25.7 µM (top of the series)) 0.673% | Potency [6]
-22.2%: max response [5, 14]
-15%: max response [5, 13]

C[C@@H]1[C@H]2CC[C@@H]3[C@@H]4CC=C5C[C@@H](N(C)C)CC[C@]5(C)[C@@H]4CC[C@@]32CN1C
inactive: outcome [1] | outcome [2] | Potency [8] > 20.6 µM | Potency [7] > 20.6 µM | Potency [3] | outcome [4] | activity change, negative = inhibition ([5]; at 25.7 µM (top of the series)) -1.08%
-4.62%: max response [5, 13]
-8.59%: max response [5, 14]

C[C@@H]1O[C@H](O[C@@H]2\C=C/C=C\C=C/C=C\C[C@H](C)OC(=O)/C=C\[C@H]3O[C@@H]3C[C@H](O)C[C@]3(O)C[C@@H](O)[C@@H](C(=O)O)[C@H](C2)O3)[C@@H](O)[C@H](N)[C@@H]1O (stereo in doubt)
inactive: outcome [1] | activity change, negative = inhibition [9] -3.9% | outcome [2] | Potency [8] > 20.6 µM | Potency [7] > 20.6 µM | Potency [3] | outcome [4] | activity change, negative = inhibition ([5]; at 25.7 µM (top of the series)) 2.21% | outcome [10] | Potency [6] | Potency [11] | activity, negative = inhibition ([12]; at 28.7 µM (top of the series), parasite line A) 9.05% | activity, negative = inhibition ([12]; at 28.7 µM (top of the series), parasite line B) 8% | Potency (C2A) | Potency (CP201) | Potency (CP238) | Potency (CP250) | Potency (FAB9) | Potency (JCK) | Potency (PC49) | Potency (SC27B)
-4.86%: max response [5, 13]
0.155%: max response [5, 14]

c1ccc2c(c1)CCCc1cc(NCCN3CCOCC3)nnc1-2
inactive: outcome [1] | outcome [2] | Potency [8] > 20.6 µM | Potency [7] > 20.6 µM | outcome [4] | activity change, negative = inhibition ([5]; at 25.7 µM (top of the series)) -1.57% | Potency [6]
0.476%: max response [5, 13]
-2.33%: max response [5, 14]

C[C@@H]1C[C@H](OC(=O)[C@@H](O)c2ccccc2)CC(C)(C)N1C
inactive: outcome [1] | outcome [2] | Potency [8] > 20.6 µM | Potency [7] > 20.6 µM | Potency [3] | outcome [4] | activity change, negative = inhibition ([5]; at 25.7 µM (top of the series)) -2.91%
-2.86%: max response [5, 13]
-7.41%: max response [5, 14]

C#C[C@]1(O)CC[C@@H]2[C@H]3CCc4cc(OC)ccc4[C@@H]3CC[C@@]21C
inactive: outcome [1] | outcome [2] | Potency [8] > 20.6 µM | Potency [7] > 20.6 µM | Potency [3] | activity change, negative = inhibition ([5]; at 25.7 µM (top of the series)) -2.31% | Potency [6]
-15.5%: max response [5, 13]
-16.7%: max response [5, 14]

CCOC(=O)O[C@]1(C(=O)COC(=O)CC)CC[C@@H]2[C@@H]3CCC4=CC(=O)C=C[C@@]4(C)[C@H]3[C@H](O)C[C@]21C
-11.8%: max response [5, 14]
active: Potency [8] 0.00356 µM
inactive: outcome [1] | Potency [3] | outcome [4] | activity change, negative = inhibition ([5]; at 25.7 µM (top of the series)) -3.74% | outcome [10] | Potency [6] | Potency [11] | activity, negative = inhibition [12, 15] 4.34% | activity, negative = inhibition [12, 16] 0.379% | Potency (C2A) | Potency (CP201) | Potency (CP238) | Potency (CP250) | Potency (FAB9) | Potency (JCK) | Potency (PC49) | Potency (SC27B)
-6.91%: max response [5, 13]

CC(=C(CCOP(=O)(O)O)SC(=O)c1ccccc1)N(C=O)Cc1cnc(C)nc1N
-2.64%: max response [5, 14]
inactive: outcome [1] | activity change, negative = inhibition [9] 2.39% | outcome [2] | Potency [8] > 20.6 µM | Potency [7] > 20.6 µM | Potency [3] | outcome [4] | activity change, negative = inhibition ([5]; at 25.7 µM (top of the series)) 0.981% | outcome [10] | Potency [6] | Potency [11] | activity, negative = inhibition [12, 15] -4.37% | activity, negative = inhibition [12, 16] 20.3% | Potency (C2A) | Potency (CP201) | Potency (CP238) | Potency (CP250) | Potency (FAB9) | Potency (JCK) | Potency (PC49) | Potency (SC27B)
-3.81%: max response [5, 13]
